FEN1 inh-1: qHTS Assay for the Inhibitors of Human Flap endonuclease 1 (FEN1); Recombinant FEN1 flap cleavage, fluorescence, 15 min; actives 0.35% (n = 390,000); Potency, µM (highest dose often 114 µM), for inactives: at the top dose activity change, negative = inhibition, hits mostly inhibitors; P39748; AID 588795, 2011; note: potency is the fitted concentration of half-maximal effect; % is set by controls: 0 for no effect and ±100 for the full control effect; nearly all actives have a fitted effect of over 65% in size
Target sequence (P39748 whole entry, looked up): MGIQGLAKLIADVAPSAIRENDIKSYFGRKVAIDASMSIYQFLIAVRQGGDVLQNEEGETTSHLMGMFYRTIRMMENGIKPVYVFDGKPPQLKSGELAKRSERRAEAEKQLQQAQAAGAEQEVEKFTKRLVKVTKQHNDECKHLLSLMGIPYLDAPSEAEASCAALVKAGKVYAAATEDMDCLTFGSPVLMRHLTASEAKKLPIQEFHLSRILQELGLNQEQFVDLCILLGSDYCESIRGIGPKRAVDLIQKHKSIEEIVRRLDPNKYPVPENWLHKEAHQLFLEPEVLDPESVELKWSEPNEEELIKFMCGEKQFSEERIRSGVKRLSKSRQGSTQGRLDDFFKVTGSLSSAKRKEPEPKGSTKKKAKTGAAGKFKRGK
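Steps: FEN1 (10 nM) dispensed; compound added by pin tool; 15 min at room temperature; substrate added to 50 nM final; reads at 0 min and 15 min; data normalized and fitted (four-parameter Hill).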
RECQ1 inh: qHTS Assay for Inhibitors of RecQ-Like Dna Helicase 1 (RECQ1). Potency, µM (doses to about 57.3 µM), for the others: at the top dose activity, negative = inhibition, actives largely listed as inhibitors. AID 2549, 2010. actives 0.54% (n = 240,000). RECQ1 DNA unwinding, red fluorescence kinetic read. ATP-dependent DNA helicase Q1 (Homo sapiens), P46063;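 note: potency is the fitted concentration of half-maximal effect; plate controls were vehicle for no effect and no enzyme for full effect; nearly all actives have a fitted effect of over 30% in size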
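RECQ1T1 50 nM; forked duplex (20 bp + 30-nt ss tails) 200 nM, ATP 2 mM final; pH 8.0, 2 mM MgCl2, 2.5 ug/ml poly(dI-dC); 15 min compound preincubation; discontinuous kinetic read over 2 h at RT.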
PI5P4Ka inh: qHTS for Inhibitors of phosphatidylinositol 5-phosphate 4-kinase (PI5P4K). max response, %. AID 652105, 2013. Phosphatidylinositol 5-phosphate 4-kinase type-2 alpha (Homo sapiens), P48426. actives 1.2% (n = 330,000). PI5P4Kalpha enzyme, ADP-Glo luminescence, 60 min; active compounds read low; active = max response of -50% or lower; inconclusive = between -30% and -50%; inactive = -30% or higher; note: value at the top dose of about 77 µM; % is set by controls: 0 for no effect and ±100 for the full control effect
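Human PI5P4Kalpha with substrate in 0.038 M HEPES pH 7.4, 0.28 mM EGTA, 0.1% CHAPS, 5% DMSO; reaction started with 5 microM ATP (final), 60 min at room temperature. ADP formed read by ADP-Glo luminescence.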
APE1 inh: qHTS Assay for Inhibitors of the Human Apurinic/apyrimidinic Endonuclease 1 (APE1); actives 0.35% (n = 350,000); recombinant APE1, TAMRA/BHQ-2 abasic DNA cleavage fluorescence; DNA repair nuclease/redox regulator APEX1 (Homo sapiens), P27695; Potency, µM (highest dose often 65.8 µM), for inactives: at the top dose activity change, negative = inhibition, actives largely listed as inhibitors; AID 2517, 2012;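 note: potency is the fitted concentration of half-maximal effect; plate controls were vehicle for no effect and reference inhibitor for full effect; nearly all actives have a fitted effect of over 55% in size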
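Substrate: short duplex with […] THF abasic site, 5'-TAMRA and 3'-BHQ-2, 50 nM final. APE1 at 0.75 nM, preincubated 15 min RT with compound. Fluorescence increase from first to third read measured activity.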
BLM helicase inh: qHTS Assay for Inhibitors of Bloom's syndrome helicase (BLM); recombinant BLM DNA unwinding, fluorescence dequenching; Potency, µM (series often up to 56.1 µM), for the others: top-dose activity change, negative = inhibition, actives largely listed as inhibitors; actives 0.2% (n = 350,000); AID 2528, 2010;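 note: potency is the fitted concentration of half-maximal effect; plate controls were vehicle for no effect and no enzyme for full effect; nearly all actives have a fitted effect of over 35% in size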
GCN5L2 inh: qHTS Assay for Inhibitors of GCN5L2; Histone acetyltransferase KAT2A (Homo sapiens), Q92830; GCN5L2 HAT assay, ThioGlo1 CoA-SH fluorescence; Potency, µM (top dose mostly 58.9 µM), inactives show at the highest dose activity change, negative = inhibition, most hits filed as inhibitors; actives 0.21% (n = 390,000); AID 504327, 2011; note: potency is the fitted concentration of half-maximal effect; % is set by controls: 0 for no effect and ±100 for the full control effect
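Titration-based screen in which CoA formation is detected via maleimide probe ThioGlo1 (50uM) turning fluorescent on thiol reaction; substrates H3(1-25) 75uM and acetyl-CoA 70uM, GCN5L2 20nM, 20 min incubation at room temperature.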
FEN1 inh-2: qHTS Assay for the Inhibitors of FEN1: Confirmatory Assay for Cherry-picked Compounds; FEN1 flap cleavage, TAMRA/BHQ2 fluorogenic DNA substrate; shares compounds with FEN1 inh-1; actives 79% (n = 880); AID 720498, 2013; Potency, µM, most hits filed as inhibitors; note: potency is the fitted concentration of half-maximal effect; nearly all actives have a fitted effect of over 60% in size
Numbers without * were called inactive; [ ] = another dose, or the depositor's remark. The list is not random: actives were taken first. Their share in the collection is about 1.5%. Unless noted, calls come from the whole dose curve; as a rule, active = well fitted curve in the direction sought with a large enough effect; inconclusive = small, poorly fitted or top-dose-only effect, or another doubt; inactive = no such curve, though single readings can be large; an effect the other way counts as inactive or inconclusive.

Results for COc1ccc(OC)c(/C(O)=C/C(=O)C(=O)Nc2cc(C)cc(C)c2)c1 ?
FEN1 inh-1: inconclusive; RECQ1 inh: -27.9%; PI5P4Ka inh: 1.6; APE1 inh: -0.7%; BLM helicase inh: -10.8%; GCN5L2 inh: -11.2%; FEN1 inh-2: 42.6*

What do the screens show for `C/C(=C(/CCOC(=O)C(C)C)SS/C(CCOC(=O)C(C)C)=C(\C)N(C=O)Cc1cnc(C)nc1N)N(C=O)Cc1cnc(C)nc1N`?
BLM helicase inh: 4.7%; GCN5L2 inh: -1.4%

How did CC1=CC(O)=NS(=O)(=O)O1 do in these assays?
FEN1 inh-1: 3.4%

How did O=C(Nc1cc(F)ccc1F)c1cnn2c1NC(=C1CC1)C=C2C(F)F do in these assays?
FEN1 inh-1: -0.2%

What do the screens show for `O=C(NNC(=O)c1cc(O)c(O)c(O)c1)NC1CCCCC1`?
FEN1 inh-1: 28.2µM*; RECQ1 inh: inactive; PI5P4Ka inh: -9.3; APE1 inh: 5.2%; BLM helicase inh: -8.6%; GCN5L2 inh: -9.5%; FEN1 inh-2: inconclusive

Results for COc1cccc2c1C(=O)c1c(O)c3c(c(O)c1C2=O)CC(O)(C(C)=O)CC3OC1CC(O)C(O)C(C)O1 (stereo not drawn) ?
FEN1 inh-1: 28.2µM*; PI5P4Ka inh: -11.9; FEN1 inh-2: 84.9*

How did COc1cc(C(=O)NC2CCN(C)CC2)ccc1Nc1ncc2c(n1)N(C1CCCCC1)CCC(=O)N2C do in these assays?
FEN1 inh-1: inconclusive; PI5P4Ka inh: -3.4; FEN1 inh-2: 37.9*

What do the screens show for `N#Cc1ccc(/C=C2/C=Cc3ccccc32)cc1`?
FEN1 inh-1: -1.0%

How did CC(C)(C)OC(=O)NS(=O)(=O)NCc1ccco1 do in these assays?
FEN1 inh-1: -6.8%; RECQ1 inh: inactive; APE1 inh: -0.7%; BLM helicase inh: -1.1%

Results for CC1=NN(c2ccccc2)C(=O)/C1=C\c1c(C)[nH]n(-c2ccccc2)c1=O ?
FEN1 inh-1: -6.4%; RECQ1 inh: -8.7%; APE1 inh: -3.1%; BLM helicase inh: -1.6%; GCN5L2 inh: 48.4%

What do the screens show for `CC(=O)Nc1cccc2cc(S(=O)(=O)O)ccc12`?
PI5P4Ka inh: -13.4

How did Cc1cccc(N/N=C/c2ccc(O)c(O)c2O)c1 do in these assays?
FEN1 inh-1: 25.1µM*; RECQ1 inh: -7.6%; PI5P4Ka inh: -23.3; APE1 inh: inconclusive; BLM helicase inh: -1.7%; GCN5L2 inh: -9.4%; FEN1 inh-2: inconclusive

How did O=C(CSc1ccsc1[N+](=O)[O-])NCc1ccccc1 do in these assays?
FEN1 inh-1: -0.5%; RECQ1 inh: 12.7%; PI5P4Ka inh: inconclusive; APE1 inh: 4.4%; BLM helicase inh: -6.4%; GCN5L2 inh: -4.9%; FEN1 inh-2: inconclusive

How did Cc1ccc(N2NC(=O)/C(=C/c3ccc(-c4ccc(Cl)c(C(=O)O)c4)o3)C2=O)cc1 do in these assays?
FEN1 inh-1: 2.0%; RECQ1 inh: -3.1%; PI5P4Ka inh: inconclusive; APE1 inh: 0.9%; BLM helicase inh: -3.5%; GCN5L2 inh: -1.9%
